Measurements taken from article PMC7862700, “An all-to-all approach to the identification of sequence-specific readers for epigenetic DNA modifications on cytosine”.

Experiments:
Assay in all cases: DAPPL (digital affinity profiling via proximity ligation, sequencing); 10 mM Tris-HCl pH 7.5, 50 mM NaCl, 1 mM DTT, 4% glycerol, room temperature, 30 min; GST-TFs on glutathione beads, 16-mer random dsDNA library, 0.1% formaldehyde crosslink after washing; high values mean tight binding
Conditions in all cases: protein: recombinant; tags: N-terminal GST; dsDNA, one strand shown
[1] = target: T1, ERF (Homo sapiens, UniProt P50548 1-548)
T1 sequence: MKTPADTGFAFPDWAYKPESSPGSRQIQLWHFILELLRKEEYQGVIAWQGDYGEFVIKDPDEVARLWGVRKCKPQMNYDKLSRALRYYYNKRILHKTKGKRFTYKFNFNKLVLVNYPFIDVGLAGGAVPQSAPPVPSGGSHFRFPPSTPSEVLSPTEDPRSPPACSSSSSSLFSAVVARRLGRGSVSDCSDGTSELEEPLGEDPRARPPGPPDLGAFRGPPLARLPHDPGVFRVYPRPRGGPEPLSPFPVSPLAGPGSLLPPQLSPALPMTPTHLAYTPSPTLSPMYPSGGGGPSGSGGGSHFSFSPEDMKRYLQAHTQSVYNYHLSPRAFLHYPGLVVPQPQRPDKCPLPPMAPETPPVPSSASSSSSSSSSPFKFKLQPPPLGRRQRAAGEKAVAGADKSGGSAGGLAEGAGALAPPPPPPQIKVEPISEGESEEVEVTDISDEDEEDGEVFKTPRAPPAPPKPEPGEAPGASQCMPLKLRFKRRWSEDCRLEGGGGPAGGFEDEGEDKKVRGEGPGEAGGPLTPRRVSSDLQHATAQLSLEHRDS
Summary of the method: (§1)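 Binding signal is given per hexamer as its read frequency for a factor divided by its frequency in the tag-only sample. GST-fused human transcription factors were expressed in yeast, captured on glutathione beads, barcoded with DNA and pooled with that sample, then incubated with 200 nmole of a 16-mer random double-stranded DNA library in Tris/NaCl/DTT/glycerol buffer for 30 min at room temperature. The pools were then washed, crosslinked, proximity-ligated, amplified by PCR and sequenced on an Illumina NextSeq500.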

[2] = target: T2, ETV3L (Homo sapiens, UniProt Q6ZN32 1-361)
T2 sequence: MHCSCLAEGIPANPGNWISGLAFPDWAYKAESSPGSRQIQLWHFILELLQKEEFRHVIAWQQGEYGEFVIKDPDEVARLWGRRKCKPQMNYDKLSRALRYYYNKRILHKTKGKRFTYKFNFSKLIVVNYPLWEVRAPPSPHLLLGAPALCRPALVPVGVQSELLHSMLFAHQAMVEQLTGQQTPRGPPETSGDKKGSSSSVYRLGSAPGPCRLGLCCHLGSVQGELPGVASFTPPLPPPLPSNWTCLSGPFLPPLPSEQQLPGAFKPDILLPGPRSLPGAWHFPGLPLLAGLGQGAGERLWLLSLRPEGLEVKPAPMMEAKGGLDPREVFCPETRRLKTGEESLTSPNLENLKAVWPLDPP
Summary of the method: as §1

[3] = target: T3, ETS2 (Homo sapiens, UniProt P15036 1-469)
T3 sequence: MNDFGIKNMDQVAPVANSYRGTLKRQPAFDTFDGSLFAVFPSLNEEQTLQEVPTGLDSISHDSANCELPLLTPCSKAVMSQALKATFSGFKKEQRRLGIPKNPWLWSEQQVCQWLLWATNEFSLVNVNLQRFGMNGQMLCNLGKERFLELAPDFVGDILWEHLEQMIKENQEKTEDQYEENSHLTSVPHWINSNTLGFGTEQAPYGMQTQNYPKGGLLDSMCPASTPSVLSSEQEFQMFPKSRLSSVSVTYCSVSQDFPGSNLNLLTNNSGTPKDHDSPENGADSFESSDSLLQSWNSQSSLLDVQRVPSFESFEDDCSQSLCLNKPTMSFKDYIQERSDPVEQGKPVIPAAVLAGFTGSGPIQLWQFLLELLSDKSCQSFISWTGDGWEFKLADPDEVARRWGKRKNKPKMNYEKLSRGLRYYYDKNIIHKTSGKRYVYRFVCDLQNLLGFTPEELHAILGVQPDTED
Summary of the method: as §1

[4] = target: T4, SPDEF (Homo sapiens, UniProt O95238 1-335)
T4 sequence: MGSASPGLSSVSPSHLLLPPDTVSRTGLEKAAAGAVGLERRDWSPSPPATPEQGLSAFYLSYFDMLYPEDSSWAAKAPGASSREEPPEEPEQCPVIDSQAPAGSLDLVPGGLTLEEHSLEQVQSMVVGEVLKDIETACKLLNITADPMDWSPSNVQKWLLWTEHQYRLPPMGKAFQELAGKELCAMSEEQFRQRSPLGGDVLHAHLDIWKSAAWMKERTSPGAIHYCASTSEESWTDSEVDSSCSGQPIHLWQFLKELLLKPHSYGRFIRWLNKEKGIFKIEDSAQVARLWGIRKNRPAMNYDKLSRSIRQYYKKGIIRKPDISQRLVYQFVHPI
Summary of the method: as §1

[5] = target: T5, ETV7 (Homo sapiens, UniProt Q9Y603 1-341)
T5 sequence: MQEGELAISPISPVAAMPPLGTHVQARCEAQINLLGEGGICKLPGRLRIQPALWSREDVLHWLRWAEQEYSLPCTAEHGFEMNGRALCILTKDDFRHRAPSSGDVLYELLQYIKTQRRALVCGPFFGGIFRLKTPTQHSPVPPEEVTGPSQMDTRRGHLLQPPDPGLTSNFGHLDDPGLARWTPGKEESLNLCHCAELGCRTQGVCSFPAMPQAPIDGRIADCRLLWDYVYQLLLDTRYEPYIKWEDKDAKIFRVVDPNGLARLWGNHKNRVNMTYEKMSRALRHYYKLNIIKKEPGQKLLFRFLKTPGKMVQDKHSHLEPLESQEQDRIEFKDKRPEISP
Summary of the method: as §1

[6] = target: T6, ELF5 (Homo sapiens, UniProt Q9UKW6-2 1-255)
T6 sequence: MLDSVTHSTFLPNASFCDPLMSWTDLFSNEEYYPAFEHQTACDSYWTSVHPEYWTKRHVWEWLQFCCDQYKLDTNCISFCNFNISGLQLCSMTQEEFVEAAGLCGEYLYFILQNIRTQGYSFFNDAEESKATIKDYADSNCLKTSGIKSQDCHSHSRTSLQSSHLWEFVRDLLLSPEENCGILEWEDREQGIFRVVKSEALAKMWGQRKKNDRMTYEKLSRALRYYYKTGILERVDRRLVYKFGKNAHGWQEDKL
Summary of the method: as §1

[7] = target: T7, ETV3 (Homo sapiens, UniProt P41162-2 1-143)
T7 sequence: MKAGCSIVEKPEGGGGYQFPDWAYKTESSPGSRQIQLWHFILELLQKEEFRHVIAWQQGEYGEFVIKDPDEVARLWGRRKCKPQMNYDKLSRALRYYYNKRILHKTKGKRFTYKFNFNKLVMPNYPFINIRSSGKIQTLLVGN
Summary of the method: as §1

[8] = target: ETV6 (Homo sapiens, UniProt P41212 1-452)
Summary of the method: as §1

Sequence of ETV6 (P41212 whole entry): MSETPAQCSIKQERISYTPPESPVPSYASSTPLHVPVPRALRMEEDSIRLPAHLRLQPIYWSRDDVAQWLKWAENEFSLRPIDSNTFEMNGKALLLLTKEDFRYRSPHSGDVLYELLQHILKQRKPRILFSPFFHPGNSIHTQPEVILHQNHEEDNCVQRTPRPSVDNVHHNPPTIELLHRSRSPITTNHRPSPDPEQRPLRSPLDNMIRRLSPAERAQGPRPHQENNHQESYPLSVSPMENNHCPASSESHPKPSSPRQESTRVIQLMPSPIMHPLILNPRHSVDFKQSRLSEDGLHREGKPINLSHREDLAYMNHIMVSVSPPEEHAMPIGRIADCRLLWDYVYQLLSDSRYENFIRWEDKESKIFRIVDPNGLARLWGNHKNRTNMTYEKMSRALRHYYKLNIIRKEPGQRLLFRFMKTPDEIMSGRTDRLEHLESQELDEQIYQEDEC

Sequence	binding signal [1]	binding signal [2]	binding signal [3]	binding signal [4]	binding signal [5]	binding signal [6]	binding signal [7]	binding signal [8]
AGTACA	1.06 fold enrichment (6-mer frequency, TF over GST control)	1.09 fold enrichment (6-mer frequency, TF over GST control)	1.16 fold enrichment (6-mer frequency, TF over GST control)	1.31 fold enrichment (6-mer frequency, TF over GST control)	1.21 fold enrichment (6-mer frequency, TF over GST control)	1.17 fold enrichment (6-mer frequency, TF over GST control)	1.2 fold enrichment (6-mer frequency, TF over GST control)	1.24 fold enrichment (6-mer frequency, TF over GST control)
AAATTC	1.29 fold enrichment (6-mer frequency, TF over GST control)	1.43 fold enrichment (6-mer frequency, TF over GST control)	1.33 fold enrichment (6-mer frequency, TF over GST control)	1.34 fold enrichment (6-mer frequency, TF over GST control)	1.28 fold enrichment (6-mer frequency, TF over GST control)	1.4 fold enrichment (6-mer frequency, TF over GST control)	1.3 fold enrichment (6-mer frequency, TF over GST control)	1.31 fold enrichment (6-mer frequency, TF over GST control)
TACCTG	1.22 fold enrichment (6-mer frequency, TF over GST control)	1.09 fold enrichment (6-mer frequency, TF over GST control)	1.15 fold enrichment (6-mer frequency, TF over GST control)	1.11 fold enrichment (6-mer frequency, TF over GST control)	1.24 fold enrichment (6-mer frequency, TF over GST control)	1.21 fold enrichment (6-mer frequency, TF over GST control)	1.19 fold enrichment (6-mer frequency, TF over GST control)	1.2 fold enrichment (6-mer frequency, TF over GST control)
AAGGAA	1.23 fold enrichment (6-mer frequency, TF over GST control)	1.3 fold enrichment (6-mer frequency, TF over GST control)	1.34 fold enrichment (6-mer frequency, TF over GST control)	1.22 fold enrichment (6-mer frequency, TF over GST control)	1.28 fold enrichment (6-mer frequency, TF over GST control)	2.15 fold enrichment (6-mer frequency, TF over GST control)	1.37 fold enrichment (6-mer frequency, TF over GST control)	1.41 fold enrichment (6-mer frequency, TF over GST control)
TGTACT	1.11 fold enrichment (6-mer frequency, TF over GST control)	1.26 fold enrichment (6-mer frequency, TF over GST control)	1.27 fold enrichment (6-mer frequency, TF over GST control)	1.71 fold enrichment (6-mer frequency, TF over GST control)	1.24 fold enrichment (6-mer frequency, TF over GST control)	1.37 fold enrichment (6-mer frequency, TF over GST control)	1.22 fold enrichment (6-mer frequency, TF over GST control)	1.28 fold enrichment (6-mer frequency, TF over GST control)
TACGCA	1.28 fold enrichment (6-mer frequency, TF over GST control)	1.12 fold enrichment (6-mer frequency, TF over GST control)	1.2 fold enrichment (6-mer frequency, TF over GST control)	1.16 fold enrichment (6-mer frequency, TF over GST control)	1.12 fold enrichment (6-mer frequency, TF over GST control)	1.11 fold enrichment (6-mer frequency, TF over GST control)	1.1 fold enrichment (6-mer frequency, TF over GST control)	1.18 fold enrichment (6-mer frequency, TF over GST control)
GAACTT	1.56 fold enrichment (6-mer frequency, TF over GST control)	1.58 fold enrichment (6-mer frequency, TF over GST control)	1.61 fold enrichment (6-mer frequency, TF over GST control)	1.61 fold enrichment (6-mer frequency, TF over GST control)	1.62 fold enrichment (6-mer frequency, TF over GST control)	1.96 fold enrichment (6-mer frequency, TF over GST control)	1.69 fold enrichment (6-mer frequency, TF over GST control)	1.73 fold enrichment (6-mer frequency, TF over GST control)
TGCAAC	1.31 fold enrichment (6-mer frequency, TF over GST control)	1.28 fold enrichment (6-mer frequency, TF over GST control)	1.28 fold enrichment (6-mer frequency, TF over GST control)	1.37 fold enrichment (6-mer frequency, TF over GST control)	1.19 fold enrichment (6-mer frequency, TF over GST control)	1.23 fold enrichment (6-mer frequency, TF over GST control)	1.32 fold enrichment (6-mer frequency, TF over GST control)	1.35 fold enrichment (6-mer frequency, TF over GST control)
CCACTC	1.13 fold enrichment (6-mer frequency, TF over GST control)	1.28 fold enrichment (6-mer frequency, TF over GST control)	1.21 fold enrichment (6-mer frequency, TF over GST control)	1.26 fold enrichment (6-mer frequency, TF over GST control)	1.21 fold enrichment (6-mer frequency, TF over GST control)	1.19 fold enrichment (6-mer frequency, TF over GST control)	1.14 fold enrichment (6-mer frequency, TF over GST control)	1.13 fold enrichment (6-mer frequency, TF over GST control)
CTTTAC	1.3 fold enrichment (6-mer frequency, TF over GST control)	1.46 fold enrichment (6-mer frequency, TF over GST control)	1.36 fold enrichment (6-mer frequency, TF over GST control)	1.35 fold enrichment (6-mer frequency, TF over GST control)	1.38 fold enrichment (6-mer frequency, TF over GST control)	1.35 fold enrichment (6-mer frequency, TF over GST control)	1.39 fold enrichment (6-mer frequency, TF over GST control)	1.41 fold enrichment (6-mer frequency, TF over GST control)
TGCGAC	1.22 fold enrichment (6-mer frequency, TF over GST control)	1.32 fold enrichment (6-mer frequency, TF over GST control)	1.19 fold enrichment (6-mer frequency, TF over GST control)	1.15 fold enrichment (6-mer frequency, TF over GST control)	1.29 fold enrichment (6-mer frequency, TF over GST control)	1.2 fold enrichment (6-mer frequency, TF over GST control)	1.27 fold enrichment (6-mer frequency, TF over GST control)	1.28 fold enrichment (6-mer frequency, TF over GST control)
TATAGC	1.24 fold enrichment (6-mer frequency, TF over GST control)	1.25 fold enrichment (6-mer frequency, TF over GST control)	1.18 fold enrichment (6-mer frequency, TF over GST control)	1.18 fold enrichment (6-mer frequency, TF over GST control)	1.19 fold enrichment (6-mer frequency, TF over GST control)	1.13 fold enrichment (6-mer frequency, TF over GST control)	1.2 fold enrichment (6-mer frequency, TF over GST control)	1.15 fold enrichment (6-mer frequency, TF over GST control)
CCATCT	1.41 fold enrichment (6-mer frequency, TF over GST control)	1.35 fold enrichment (6-mer frequency, TF over GST control)	1.35 fold enrichment (6-mer frequency, TF over GST control)	1.11 fold enrichment (6-mer frequency, TF over GST control)	1.33 fold enrichment (6-mer frequency, TF over GST control)	1.27 fold enrichment (6-mer frequency, TF over GST control)	1.25 fold enrichment (6-mer frequency, TF over GST control)	1.25 fold enrichment (6-mer frequency, TF over GST control)
TTACGA	1.06 fold enrichment (6-mer frequency, TF over GST control)	1.18 fold enrichment (6-mer frequency, TF over GST control)	1.14 fold enrichment (6-mer frequency, TF over GST control)	1.1 fold enrichment (6-mer frequency, TF over GST control)	1.1 fold enrichment (6-mer frequency, TF over GST control)	1.08 fold enrichment (6-mer frequency, TF over GST control)	1.1 fold enrichment (6-mer frequency, TF over GST control)	1.21 fold enrichment (6-mer frequency, TF over GST control)
TCCCAA	1.34 fold enrichment (6-mer frequency, TF over GST control)	1.23 fold enrichment (6-mer frequency, TF over GST control)	1.12 fold enrichment (6-mer frequency, TF over GST control)	1.18 fold enrichment (6-mer frequency, TF over GST control)	1.11 fold enrichment (6-mer frequency, TF over GST control)	1.21 fold enrichment (6-mer frequency, TF over GST control)	1.16 fold enrichment (6-mer frequency, TF over GST control)	1.23 fold enrichment (6-mer frequency, TF over GST control)
